The source of these data is PubChem BioAssay AID1942 (Johns Hopkins Ion Channel Center, 2009).

The whole screen tested about 2,400 compounds, of which about 580 (24%) were called active. A selection follows. Unmarked numbers belong to inactive results.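 How the source made its calls: active means activity change at or above the mean plus 3 SD of buffer wells without dofetilide, per plate; inactive means the rest.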

The target of the test is Potassium voltage-gated channel subfamily KQT member 2 (Rattus norvegicus) (UniProt O88943). Put plainly: rat KCNQ2 channel activation by compounds alone, confirmation, counter-screen for hERG block protector project, cell-based, CHO, FluxOR thallium flux (AID 1942).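 Further: normalized value minus buffer-control mean plus three SD of buffer wells.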 The note with it: CHO-KCNQ2 cells, FluxOR thallium flux fluorescence; at 10 µM; hits give high values. (A counterscreen serves to expose hits that act by an unwanted route or on another target.)
Chain of Potassium voltage-gated channel subfamily KQT member 2 (Rattus norvegicus) (O88943 whole entry, looked up): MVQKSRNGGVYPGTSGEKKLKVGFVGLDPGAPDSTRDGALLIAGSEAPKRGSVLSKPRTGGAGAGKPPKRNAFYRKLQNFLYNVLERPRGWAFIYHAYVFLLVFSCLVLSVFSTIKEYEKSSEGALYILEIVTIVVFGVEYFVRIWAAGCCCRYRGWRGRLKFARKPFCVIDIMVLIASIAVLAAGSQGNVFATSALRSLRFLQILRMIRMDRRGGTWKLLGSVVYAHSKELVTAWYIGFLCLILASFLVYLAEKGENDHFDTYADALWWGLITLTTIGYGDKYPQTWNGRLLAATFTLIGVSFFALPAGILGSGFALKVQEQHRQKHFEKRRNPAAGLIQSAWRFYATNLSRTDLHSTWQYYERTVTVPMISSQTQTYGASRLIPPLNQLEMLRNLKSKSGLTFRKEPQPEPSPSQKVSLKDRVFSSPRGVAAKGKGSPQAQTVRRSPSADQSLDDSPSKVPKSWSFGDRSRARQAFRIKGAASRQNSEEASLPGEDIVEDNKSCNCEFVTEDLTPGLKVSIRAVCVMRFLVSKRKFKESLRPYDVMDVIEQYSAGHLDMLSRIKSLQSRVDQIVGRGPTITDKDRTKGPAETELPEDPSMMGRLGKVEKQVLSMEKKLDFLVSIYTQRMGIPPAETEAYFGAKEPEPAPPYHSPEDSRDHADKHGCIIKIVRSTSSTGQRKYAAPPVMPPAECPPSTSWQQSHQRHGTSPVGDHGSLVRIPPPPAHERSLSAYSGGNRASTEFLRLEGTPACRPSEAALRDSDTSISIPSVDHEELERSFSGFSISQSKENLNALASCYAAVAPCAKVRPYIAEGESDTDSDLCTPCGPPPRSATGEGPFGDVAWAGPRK
Regarding `Cc1cc(=O)[nH]c(SCC(=O)NC2CCCCC2)n1`, the activity change, less the hit threshold was -14.4%.
To `NC(=O)C1CCN(C(=O)CC(c2ccccc2)c2ccccc2)CC1` belongs -24%; to `CC(=O)c1n[nH]nc1NC(=O)c1ccccc1`, -9.7%.
To `Cc1cccc(NC(=O)CN2C(=O)S/C(=C\c3ccc(-c4cccc(C(=O)O)c4C)o3)C2=O)c1` belongs -15.3%; to `COc1cc(OC)cc(C(=O)NC(=S)N2CCCCCC2)c1`, -13.9%.
Consider `Cc1nc(NCCc2ccc(S(N)(=O)=O)cc2)c2c(C)c(C)sc2n1`, for which the activity change, less the hit threshold is 0.6% (active).
For the compound `COCC(=O)N(Cc1ccco1)c1nnc(C2CCOC2)s1` (stereo not drawn), the activity change, less the hit threshold was -22.7%.
Take `CCC(=O)NC(c1cccs1)c1ccc2cccnc2c1O` (stereo not drawn): the activity change, less the hit threshold is -16.7%.
With `CC(C)(C)c1ccc(C(=O)NC(=S)N2CCCCCC2)cc1`, the activity change, less the hit threshold was 18.8% (active).
As for `O=C(O)CN1C(=O)c2ccc(Oc3ccc4c(c3)C(=O)N(CC(=O)O)C4=O)cc2C1=O`, the activity change, less the hit threshold was -11.1%.
With `S=c1[nH]nc(-c2ccco2)n1/N=C/C(Cl)=C/c1ccccc1`, the activity change, less the hit threshold was -17.6%.
To `CCN1CCCC(CO)(Cc2ccccc2)C1` (stereo not drawn) belongs -9.6%.
The same measure for `Cc1ccc(C(=O)Nc2nc(=O)n(C)s2)cc1`: -12%; for `N#Cc1c2n(c3c(=O)n(Cc4ccc(Cl)cc4)cnc13)CCCC2`: -19.7%.
To `COc1cccc(/C=C2/C(=O)NN(c3ccc(C)c(C)c3)C2=O)c1` belongs -18%; to `CCc1ccc(NC(=S)Nc2cccc(OC)c2)cc1`, -15.5%; to `CCOc1ccc(C(=O)N/N=C/c2cc([N+](=O)[O-])cs2)cc1`, -17.4%.
As for `Cc1ccc(Oc2ccc(OCC(=O)NC(CC(C)C)C(=O)O)cc2)cc1` (stereo not drawn), the activity change, less the hit threshold was -14.9%.
Consider `O=C(c1ccc(C(F)(F)F)cc1)C1CCCN(C(=O)CCc2ccncc2)C1` (stereo not drawn), for which the activity change, less the hit threshold is -24.8%.
The same measure for `Fc1ccc2c(c1)C(c1ccncc1)=NNC(c1cccnc1)=N2`: -6.5%; for `Cc1cc2[nH]c(=O)c(=O)[nH]c2cc1S(=O)(=O)N1CCN(c2cccc(C)c2C)CC1`: -10.5%.
The same measure for `CCN(CC)CCCN1C(=O)c2oc3ccccc3c(=O)c2C1c1cccs1` (stereo not drawn): 12.9% (active); for `CCOc1ccc2nc(/N=C/c3c(C)[nH]n(-c4ccccc4)c3=O)sc2c1`: 109% (active); for `c1ccc2oc(-c3ccn[nH]3)cc2c1`: -0.3%.
Turning to `O=C(CSc1cn(CC(=O)N2CCCC2)c2ccccc12)NCC1CCCO1` (stereo not drawn), the activity change, less the hit threshold is -27.5%.
As to `O=C(CCc1ccccc1)NC(=S)Nc1cc(C(F)(F)F)ccc1N1CCOCC1`, the activity change, less the hit threshold is -30.4%.
The same measure for `O=C(CSc1nc2cc(Cl)ccc2s1)c1cc2ccccc2o1`: -2%; for `Cc1noc(C)c1CSc1ncnc2sc3c(c12)CCCCC3`: 14.8% (active).
The same measure for `Cc1cc(C)cc(-n2c(C)cc(/C=N/NC(=O)CN(c3c(C)cccc3C)S(C)(=O)=O)c2C)c1`: -19.4%.
The same measure for `O=[N+]([O-])c1cccc(/C=C/c2nc(C=Nc3ccccc3)c(O)o2)c1`: -18.2%; for `COc1cc(C(=O)NCCNc2nc3cc(C)ccc3cc2C#N)cc(OC)c1OC`: -18.4%; for `O=C(NC1CCCC1)c1ccc(Br)o1`: -20.5%.
In the case of `CC1(C)CC(=O)c2c(nn(-c3ccccc3)c2-c2ccncc2)C1`, the activity change, less the hit threshold is -16.4%.
To `C=CCn1c(SCC(N)=O)nc2scc(-c3ccc(C)o3)c2c1=O` belongs 1.7% (active); to `Cc1nn(-c2ccc(Cl)cc2)c2sc(C(=O)c3c(N)n(C)c(=O)n(C)c3=O)cc12`, -14.1%.
With `Nc1ccc2c(c1)C(=O)C(=O)c1ccccc1-2`, the activity change, less the hit threshold was -3.9%.
Consider `OC(CCN1CCOCC1)c1ccccc1` (stereo not drawn), for which the activity change, less the hit threshold is -33.4%.
Turning to `Fc1ccccc1NC(=S)N/N=C/c1ccccc1Br`, the activity change, less the hit threshold is -25.7%.
To `O=c1c2ccc(Cl)cc2nc(-c2ccc([N+](=O)[O-])cc2)n1O` belongs 26.8% (active); to `Oc1c(Cl)cc(Cl)cc1/C=N/c1nccs1`, 32.3% (active); to `O=c1oc2cc(OCCO)ccc2c2c1CCCC2`, -17.1%.
The same measure for `CC(O)C(NS(=O)(=O)c1ccc(Cl)cc1)C(=O)OCc1cc([N+](=O)[O-])cc2c1OCOC2` (stereo not drawn): -18.1%; for `C=CCN(c1ccccc1)S(=O)(=O)c1cccc(C(=O)Nc2nnc(SCC)s2)c1`: -20.2%; for `COc1cccc([C@@H]2Oc3ccc(OC)cc3C(=O)[C@H]2OC(=O)NCc2ccc3c(c2)OCO3)c1`: -12.3%.
To `CC(Nc1ccc(F)cc1)=[N+](C)CCNS(=O)(=O)c1ccc(Cl)cc1` belongs -10.9%.
Take `O=C(NC(=S)NC1CCCc2ccccc21)c1ccco1` (stereo not drawn): the activity change, less the hit threshold was 7% (active).
To `CCOC(=O)c1nnn(CC(=O)Nc2ccccc2OC)c1C(=O)OCC` belongs -15.8%.
To `Cc1[nH]c(-c2ccccn2)nc(=S)c1Cl` belongs 92% (active); to `O=[N+]([O-])c1ccc(O)c2ncccc12`, 22.1% (active); to `Cc1nn(C)c(C(=O)NC(=S)Nc2ccccc2Br)c1Cl`, 11.8% (active).
To `COc1nnc(-c2ccc(C)c(S(=O)(=O)NC(C)(C)CO)c2)c2ccccc12` belongs -9.1%.
Turning to `Cc1cc(=O)[nH]c(=S)n1-c1ccccc1`, the activity change, less the hit threshold is -31%.
The same measure for `CC(NC(=O)COC(=O)C1CCC1)c1ccccc1` (stereo not drawn): -21.4%; for `Cc1c(C(=O)NN2CCN(C)CC2)cccc1[N+](=O)[O-]`: -11.1%; for `C=CCN(c1ccc(C(=O)NC(C)C)cc1)S(C)(=O)=O`: -16.8%.
The same measure for `COc1cccc(-c2cc(C(F)(F)F)nc(N3CCCCC3)n2)c1`: -10.8%; for `COC(=O)c1c(NC(=O)c2ccco2)sc2c1C(C(=O)OC)CC2` (stereo not drawn): -18.3%.
The same measure for `CCOc1ccc(NC(=S)NC(=O)c2ccco2)cc1`: 8% (active); for `O=C(CC(=O)c1ccccc1O)c1cccc(F)c1`: -11.1%.
On to `Nc1nonc1-n1nnc(C(=O)N/N=C/c2ccccn2)c1-c1ccccc1`, for which the activity change, less the hit threshold is -18.1%.
With `CCc1ccc2[nH]c(O)c(N=Nc3nc(-c4ccccc4)cs3)c2c1`, the activity change, less the hit threshold was -16.3%.
For the compound `Cc1ccc(NC(=S)NC(=O)c2ccc(-c3ccccc3)cc2)cc1`, the activity change, less the hit threshold was -11%.
For `Cc1cc(C(=O)CCC(=O)NC(C)c2ccc(S(N)(=O)=O)cc2)c(C)s1` (stereo not drawn), the activity change, less the hit threshold is -10%.
For `O=C(COc1ccc2ccccc2c1Br)Nc1cccnc1`, the activity change, less the hit threshold was -22.1%.
To `COc1ccc(C(=O)CC(=O)C(=O)Nc2ccc(C)c(C)c2)cc1` belongs -11.4%; to `O=C(NC(=S)Nc1ccccc1)c1cccs1`, 3.3% (active).
For `CCOc1ccc(N=Nc2cc(C(C)C)ccc2O)cc1`, the activity change, less the hit threshold is -9.1%.
To `COc1ccc(NC(=O)c2ccc(NC3=NC4CS(=O)(=O)CC4S3)cc2)cc1` (stereo not drawn) belongs -19.9%; to `Cc1ccc(Cn2nnc3c(=O)n(CC(=O)N4CCCc5ccccc54)cnc32)cc1`, -14.8%.
Take `CCSc1nc2c(c(=O)[nH]1)C(c1ccc(C)cc1)C1=C(CCCC1=O)N2` (stereo not drawn): the activity change, less the hit threshold is -8.9%.
The same measure for `CCc1nccn1S(=O)(=O)c1ccc2ccc(C)cc2c1`: -8.3%; for `COc1cccc(C(=O)/C=C/Nc2ccc(S(=O)(=O)Nc3cnc4ccccc4n3)cc2)c1`: -20.6%; for `Cc1cccc(N2CCN(C(=O)C3CCN(S(=O)(=O)c4cccnc4)CC3)CC2)c1C`: -14.6%.
To `CN(C(=O)CSc1ncnc2sc(-c3ccccc3)cc12)C1CCS(=O)(=O)C1` (stereo not drawn) belongs 80.2% (active); to `COc1cc(Br)cc(C=Nc2cccc(C(F)(F)F)c2)c1O`, 5.7% (active).
The same measure for `Cc1ccc(S(=O)(=O)N(C)C)cc1NC(=S)NC(C)CCCC(C)C` (stereo not drawn): -25.5%; for `Cc1cccc(N(C(=O)c2csnn2)C(C(=O)NCc2ccccc2)c2ccncc2)c1` (stereo not drawn): -10.4%.
In the case of `CCOc1ccc(-n2cnc3sc(C)c(C)c3c2=O)cc1`, the activity change, less the hit threshold is -26.5%.
The same measure for `COc1ccc(C(=O)NNC(=O)C(=O)Nc2cccc3ccccc23)cc1`: 59.1% (active); for `O=C(O)Cc1sc(-c2ccc(Cl)cc2)nc1-c1ccccc1`: -19.7%.
To `O=C(NNC(=S)Nc1ccccc1)c1cccc(S(=O)(=O)N2CCOCC2)c1` belongs -7.9%.
On to `O=C1CN(S(=O)(=O)c2ccccc2)CC(=O)N1CCc1ccccc1`, for which the activity change, less the hit threshold is -18.7%.
The same measure for `O=c1c(-c2cccc3ccccc23)[n+]([O-])c2ccccc2n1O`: 5.6% (active); for `CCCCn1c(-c2csc(C(C)C)c2)n[nH]c1=S`: 6.8% (active); for `CC(=O)C1=C(O)C(=O)N(c2cccnc2)C1c1ccc(Cl)cc1` (stereo not drawn): -25.8%.
The same measure for `O=C(Cn1nnc(-c2cccc(C(F)(F)F)c2)n1)N1CCCCCC1`: 13.3% (active).
To `CCCOc1ccc(-c2c(=O)n(O)c3ccccc3[n+]2[O-])cc1` belongs 71.1% (active); to `Cc1ccc(F)cc1CNC(=O)C1CCC(=O)N(C2CC2)C1` (stereo not drawn), -13.7%.
With `CN(Cc1cccc(C(F)(F)F)c1)Cc1nc(-c2cnccn2)no1`, the activity change, less the hit threshold was -21.7%.
To `CCn1c(O)c(N=NC(=S)NCC2CCCO2)c2ccccc21` (stereo not drawn) belongs -9.1%.
To `O=c1c2ccccc2[nH]c(=S)n1CCc1ccccc1` belongs 10.3% (active).
To `Cc1ccc(C2c3c(-c4ccccc4O)n[nH]c3C(=O)N2Cc2ccncc2)cc1` (stereo not drawn) belongs -18.8%; to `CCCCNC(=O)N1CCCC(C(=O)c2cc(C)c(OC)c(C)c2)C1` (stereo not drawn), -22.8%; to `Cc1ccc(CNC(=O)CCc2ccc(S(=O)(=O)NCC(C)C)cc2)cc1`, -18.2%.
In the case of `C=CCn1c(O)c(N=NC(=S)Nc2ccccc2F)c2cc(S(=O)(=O)N3CCOCC3)ccc21`, the activity change, less the hit threshold was -16.8%.
To `CCc1cc2cc(C)cc(C)c2[nH]c1=S` belongs 2.1% (active); to `O=C(Nn1c(O)c(C=C2N=c3ccccc3=N2)sc1=S)c1cccc(Cl)c1`, -23.1%.
To `COc1ccc(N(C(=O)c2ccco2)S(=O)(=O)c2cccs2)cc1` belongs -19.4%.
